# The other results are listed elsewhere or left out. Records with an inconclusive call do not appear. Calls of active or inactive are those of the source.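 How the source made its calls, unless noted: active means inhibition at or above 50% relative to wild type and mutant plate controls; inactive means inhibition below 50%.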
# Key:
# [1] = inhibitors of TNFa-induced NFkB p65 translocation, primary screen, imaging, HUVEC, MLSMR starter and 10KST1 sets (AID 438;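 active means inhibition above 20% together with a positive visual image hit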;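 further: compound added about 3h40 before a 20 min TNFalpha stimulation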;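 on inhibition: signal is the nuclear over cytoplasmic p65 intensity ratio per well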); details: HUVEC TNFa-induced p65 nuclear translocation; cell count: measured here: nuclei count (cytotoxicity indicator), at 2.08 µM; inhibition: at 2 µM, stronger effect = higher value, 0% TNFa-plus-vehicle, 100% no-TNFa wells
# [2] = reduction of polyQ htt aggregates in cells – imaging, exon1htt(103Q)mCFP cells, high-content imaging, primary screen (AID 483;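 active means visual image review flags a hit and inhibition of aggregation exceeds 20%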;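 further: compound exposure lasted 3 days before fixation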;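 on nuclei count: percent of the per-plate median nuclei count of sample wells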); details: exon1htt(103Q)mCFP cell line, aggregate imaging, at 2 µM; inhibition of aggregation: stronger effect = higher value; nuclei count: measured here: cell count, toxicity
# [3] = endothelial E-selectin expression blockers – imaging, HUVEC, immunofluorescence, MLSMR starter and 10KST1 sets, primary screen (AID 487;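 active means visually confirmed hit in the image check and inhibition above 20%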;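 on inhibition: signal is fraction of cell area covered by stained E-selectin grains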;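 on nuclei count: 100% = median nuclei count of all wells on the same plate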); details: HUVEC TNFalpha-induced E-selectin immunofluorescence imaging, at 2 µM; inhibition: stronger effect = higher value; nuclei count: measured here: cell number, toxicity
# [4] = Primary imaging screen for DUSP6 inhibitors that restore phospho-Erk in transfected HeLa cells, chemical complementation (AID 609;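 active means compounds giving at least 50% inhibition in the cell-based MKP-3 phosphatase rescue imaging test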;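 on inhibition: phospho-Erk level distribution per well compared with pooled transfected vehicle control wells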); details: HeLa MKP-3 transfected, phospho-Erk imaging KS statistic, at 10 µM, cells stimulated with TPA for 15 min
# [5] = target: Dual specificity protein phosphatase 6 (Homo sapiens) (UniProt Q16828); experiment: as above; details: HeLa MKP-3 transfected, phospho-Erk imaging KS statistic; at 10 µM; stronger effect = higher value; cells stimulated with TPA for 15 min
# [6] = target: Voltage-gated potassium channel subunit beta-2 (Rattus norvegicus) (UniProt P62483); experiment: inhibitors of rat Kvbeta2 reductase activity – biochemical, NADPH fluorescence, primary screen (AID 622;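 active means fluorescence slope higher than the sample average by over 3 SD, cut at about -0.22 in these data, passing the limit was not always enough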;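 further: slope of raw intensity against log time taken from 70 to 1610 s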); details: recombinant KvBeta, 4-cyanobenzaldehyde reduction, at 10 µM, stronger effect = higher value
# [7] = target: Voltage-gated potassium channel subunit beta-2 (Rattus norvegicus) (UniProt P62483); experiment: enhancers of rat Kvbeta2 NADPH turnover – biochemical, NADPH fluorescence, primary screen (AID 623;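 active means NADPH fluorescence slope more negative than the mean of all samples by about 3 SD, 99.7% confidence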;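 further: fluorescence intensity change per second fitted from 20 to 320 s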); details: Recombinant KvBeta, NADPH fluorescence decrease slope, 10 min; at 10 µM; stronger effect = lower value
# [8] = target: Alpha-2C adrenergic receptor (Homo sapiens) (UniProt P18825); experiment: compounds altering alpha2C-coupled GIRK flux – cell-based, HEK293 alpha2C/GIRK1/2, thallium flux, primary screen (AID 624;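 active means fluorescence slope after compound addition differing from the mean of all screened samples at 99.7% confidence, in either direction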;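 further: slope of fluorescence ratio to pre-addition baseline per second over 15 to 24 s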); details: thallium flux BTC fluorescence, at 10 µM, actives lie on both sides
# [9] = loss of swimming-algae plug formation – whole organism, Chlamydomonas reinhardtii, WT vs cilia-less mutant, absorbance, 96-well, primary screen (AID 463189); details: Chlamydomonas reinhardtii gravitaxis, OD600 absorbance, 2 days; at 10 µM; stronger effect = higher value;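 further: 0% = wild type cc124 cells in DMSO and 100% = ciliumless bld1 mutant cells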
# [10] = blockers of RIG-like receptor reporter activation – cell-based, Sendai virus stimulus, luciferase, 10K MLSCN set, TLR/RLR signaling modifier project, primary screen (AID 602276;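 active means inhibition at or above 50% at 10 µM; inactive means inhibition below 50%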;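 further: firefly luciferase from ISG56 promoter only with Renilla not read in this screen; 0% = Sendai virus plus DMSO and 100% = medium plus DMSO without virus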); details: HEK293 RL24 IRF3 luciferase reporter, at 10 µM, stronger effect = higher value
# [11] = TLR3 IRF3 reporter activation blockers – cell-based, poly I:C stimulus, luciferase, 10K MLSCN set, primary screen (AID 602277;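 active means inhibition of the reporter signal at or above 50%; inactive means inhibition below 50%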); details: HEK293-TLR3 RL24 IRF3 luciferase reporter, at 10 µM, stronger effect = higher value
# [12] = target: Solute carrier family 12 member 5 (Homo sapiens) (UniProt Q9H2X9); experiment: retest of KCC2 transport modulators without sodium – cell-based, HEK293 KCC2, thallium flux, secondary assay, confirmation (AID 1713;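 active means thallium flux slope above the same plate's solvent-only control mean plus 3 SD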); details: FluoZin2 fluorescence, at 10 µM, stronger effect = higher value
# [13] = target: Solute carrier family 12 member 5 (Homo sapiens) (UniProt Q9H2X9); experiment: retest of KCC2 transport modulation, ouabain-free – cell-based, HEK293 KCC2, thallium flux, FluoZin2, secondary assay 2, confirmation (AID 1715;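 active means thallium flux slope more than 3 SD above or below the plate's solvent-only control mean, mostly below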;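 further: raw slope with 0.1% DMSO as baseline and bumetanide as block control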); details: HEK293-KCC2, thallium flux FluoZin2 fluorescence; at 10 µM; actives lie on both sides; F/F0 rise rate, 10–20 s post-thallium
# [14] = compound effects on native HEK Tl+ uptake – HEK cells, counterscreen 1, counter-screen for KCC2 modulator project, confirmation (AID 1716;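 active means thallium flux rate significantly above the same plate's solvent-only control wells, beyond their mean plus 3 SD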); details: HEK293 parental cells, thallium flux FluoZin2, ouabain; at 10 µM; baseline-ratio fluorescence slope, 10–20 s after thallium
# [15] = target: Solute carrier family 12 member 5 (Homo sapiens) (UniProt Q9H2X9); experiment: modulation of KCC2 thallium flux in HEK cells – cell-based, ouabain, retest, confirmation (AID 1717;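 active means thallium flux slope beyond 3 SD from same-plate DMSO control mean in most replicates, usually higher, sometimes lower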;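 further: slope of initial-normalized fluorescence between seconds 10 and 20 after thallium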); details: HEK293-KCC2, thallium flux FluoZin2 fluorescence, at 10 µM, bidirectional: low = inhibitor, high = activator
# [16] = native HEK Tl+ uptake effects, second counter-screen – HEK cells, counterscreen 2, counter-screen for KCC2 modulator project, confirmation (AID 1718;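 active means thallium flux slope above the same plate's solvent-control mean plus 3 SD in both duplicate wells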;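 further: run without ouabain in cells lacking the KCC2 cotransporter; slope of fluorescence scaled to its starting value between 10 and 20 s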); details: HEK293 parental, thallium flux FluoZin-2 fluorescence slope; at 10 µM
# [17] = target: Muscarinic acetylcholine receptor M4 (Homo sapiens) (UniProt P08173); experiment: M4-linked GIRK flux change, two-sided – cell-based, HEK293 M4/GIRK, thallium flux, BTC-AM, M4 allosteric agonist project, primary screen (AID 625;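 active means fluorescence slope after compound addition differing from the mean of all tested samples at 99.7% confidence, mostly higher but some lower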;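 further: thallium influx through GIRK channels coupled to M4 in HEK293 cells with BTC-AM dye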); details: at 10 µM, actives lie on both sides
# [18] = inhibitors of larval lipid processing in zebrafish, primary screen, whole organism, PED6 fluorescence, gall bladder and intestine (AID 686;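 active means a full or partial loss of lipid-probe fluorescence in the fish gall bladder, intestine or both, judged by eye; inactive means no fluorescence loss, or compound toxic to the fish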;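 further: larvae 5 to 7 days old with five fish per well; signal comes from phospholipase A2 cleavage of quenched PED6 carried via bile; overnight exposure to compound and PED6 before scoring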); details: Zebrafish larvae PED6 lipid processing, fluorescence scoring; screened at 20 µM (by protocol)
# [19] = measured here: cell density z-score
# [20] = measured here: nuclear c-Myc green intensity z-score
# [21] = measured here: nuclear pErk red intensity z-score, stronger effect = higher value
# Chain of Muscarinic acetylcholine receptor M4 (Homo sapiens) (P08173 whole entry, looked up): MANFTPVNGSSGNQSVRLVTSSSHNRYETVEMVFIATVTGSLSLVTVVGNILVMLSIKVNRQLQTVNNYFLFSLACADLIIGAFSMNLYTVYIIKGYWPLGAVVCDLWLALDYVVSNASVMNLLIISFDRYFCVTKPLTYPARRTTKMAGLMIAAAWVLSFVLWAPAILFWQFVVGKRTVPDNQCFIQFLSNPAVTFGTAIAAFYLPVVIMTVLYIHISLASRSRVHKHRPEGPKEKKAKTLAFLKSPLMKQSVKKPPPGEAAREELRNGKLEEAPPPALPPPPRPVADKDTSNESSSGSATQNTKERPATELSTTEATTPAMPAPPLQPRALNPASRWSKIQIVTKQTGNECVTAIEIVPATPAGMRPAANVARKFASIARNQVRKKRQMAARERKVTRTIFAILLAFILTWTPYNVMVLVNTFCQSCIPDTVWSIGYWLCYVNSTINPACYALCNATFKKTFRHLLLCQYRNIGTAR
# Chain of Alpha-2C adrenergic receptor (Homo sapiens) (P18825 whole entry, looked up): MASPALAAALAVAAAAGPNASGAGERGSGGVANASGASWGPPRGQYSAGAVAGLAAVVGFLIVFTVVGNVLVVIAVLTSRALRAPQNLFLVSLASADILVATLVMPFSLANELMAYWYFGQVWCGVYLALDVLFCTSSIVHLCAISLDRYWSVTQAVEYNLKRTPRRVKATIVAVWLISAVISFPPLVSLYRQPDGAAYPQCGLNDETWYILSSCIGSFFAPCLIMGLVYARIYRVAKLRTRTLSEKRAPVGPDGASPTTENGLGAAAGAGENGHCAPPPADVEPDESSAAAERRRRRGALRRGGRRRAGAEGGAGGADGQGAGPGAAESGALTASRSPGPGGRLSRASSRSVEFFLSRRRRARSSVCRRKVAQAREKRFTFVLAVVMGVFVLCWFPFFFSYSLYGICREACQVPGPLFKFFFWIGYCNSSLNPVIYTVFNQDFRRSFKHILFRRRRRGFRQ
# Chain of Dual specificity protein phosphatase 6 (Homo sapiens) (Q16828 whole entry, looked up): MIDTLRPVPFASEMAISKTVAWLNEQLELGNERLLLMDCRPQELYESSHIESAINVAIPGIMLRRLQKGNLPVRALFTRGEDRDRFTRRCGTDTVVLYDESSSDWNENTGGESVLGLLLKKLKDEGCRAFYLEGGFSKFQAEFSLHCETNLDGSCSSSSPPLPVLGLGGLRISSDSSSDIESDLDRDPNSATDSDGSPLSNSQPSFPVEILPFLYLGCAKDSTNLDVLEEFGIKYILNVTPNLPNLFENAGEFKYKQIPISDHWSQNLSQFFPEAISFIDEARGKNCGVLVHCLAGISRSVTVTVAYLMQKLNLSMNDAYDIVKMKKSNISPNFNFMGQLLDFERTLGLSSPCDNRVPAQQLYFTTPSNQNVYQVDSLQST
# Chain of Solute carrier family 12 member 5 (Homo sapiens) (Q9H2X9 whole entry, looked up): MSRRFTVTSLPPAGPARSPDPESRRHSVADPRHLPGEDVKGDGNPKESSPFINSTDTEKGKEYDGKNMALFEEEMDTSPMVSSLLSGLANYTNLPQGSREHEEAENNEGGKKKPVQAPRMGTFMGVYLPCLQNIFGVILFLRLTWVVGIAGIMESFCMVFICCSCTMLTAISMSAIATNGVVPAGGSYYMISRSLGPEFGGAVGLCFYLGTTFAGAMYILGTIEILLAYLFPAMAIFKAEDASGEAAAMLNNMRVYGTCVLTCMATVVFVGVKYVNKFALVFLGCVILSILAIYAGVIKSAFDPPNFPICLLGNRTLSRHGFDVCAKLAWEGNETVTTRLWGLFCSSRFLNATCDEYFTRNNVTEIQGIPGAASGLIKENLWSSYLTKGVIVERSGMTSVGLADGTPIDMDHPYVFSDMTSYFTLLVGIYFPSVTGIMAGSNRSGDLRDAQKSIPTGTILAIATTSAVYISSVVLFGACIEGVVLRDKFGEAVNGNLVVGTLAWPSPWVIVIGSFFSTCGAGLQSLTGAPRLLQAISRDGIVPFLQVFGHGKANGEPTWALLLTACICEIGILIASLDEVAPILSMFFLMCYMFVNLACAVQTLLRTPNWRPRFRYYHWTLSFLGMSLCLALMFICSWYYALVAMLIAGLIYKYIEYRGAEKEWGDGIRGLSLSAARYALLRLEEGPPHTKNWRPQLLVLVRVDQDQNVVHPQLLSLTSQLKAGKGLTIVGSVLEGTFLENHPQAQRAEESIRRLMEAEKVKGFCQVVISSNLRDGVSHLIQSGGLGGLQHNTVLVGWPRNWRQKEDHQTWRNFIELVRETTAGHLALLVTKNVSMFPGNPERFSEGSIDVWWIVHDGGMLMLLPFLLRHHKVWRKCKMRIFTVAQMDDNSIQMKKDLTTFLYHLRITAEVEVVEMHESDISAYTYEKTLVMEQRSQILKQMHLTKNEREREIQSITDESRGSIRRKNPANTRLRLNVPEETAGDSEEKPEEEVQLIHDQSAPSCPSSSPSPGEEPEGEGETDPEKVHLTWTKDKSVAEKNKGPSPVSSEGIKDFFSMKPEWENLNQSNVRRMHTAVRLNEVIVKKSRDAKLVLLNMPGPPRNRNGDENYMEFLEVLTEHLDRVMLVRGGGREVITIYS
# Chain of Voltage-gated potassium channel subunit beta-2 (Rattus norvegicus) (P62483 whole entry, looked up): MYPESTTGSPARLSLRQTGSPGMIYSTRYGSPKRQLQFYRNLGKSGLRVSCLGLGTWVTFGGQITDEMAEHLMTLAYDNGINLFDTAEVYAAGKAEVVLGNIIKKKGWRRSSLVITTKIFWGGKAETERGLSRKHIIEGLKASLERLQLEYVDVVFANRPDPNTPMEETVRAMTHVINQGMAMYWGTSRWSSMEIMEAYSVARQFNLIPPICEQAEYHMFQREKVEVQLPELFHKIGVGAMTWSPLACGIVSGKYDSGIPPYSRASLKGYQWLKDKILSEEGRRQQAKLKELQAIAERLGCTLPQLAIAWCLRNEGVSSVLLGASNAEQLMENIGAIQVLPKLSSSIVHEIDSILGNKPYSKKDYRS
structure (smiles),measurement,setting,value
Cc1cccc(COc2ccc(/C(O)=C3\C(=O)C(=O)N(CCN(C)C)C3c3ccncc3)cc2)c1 (stereo not drawn),cell count,[1],526
same,inhibition,[1],3.2% (inactive)
same,inhibition of aggregation,[2],-20.7% (inactive)
same,nuclei count,[2],106%
same,inhibition,[3],-20.5% (inactive)
same,nuclei count,[3],126%
same,z-score,[4]; [19],-1.17
same,z-score,[4]; [20],0.707
same,z-score,[4]; [21],-0.252
same,inhibition,[5],-1.75% (inactive)
same,fluorescence slope,[6],-0.434 (inactive)
same,NADPH fluorescence slope,[7],-0.000161 (inactive)
same,slope,[8],0.00578 (inactive)
same,inhibition,[9],-10.1% (inactive)
same,inhibition,[10],9.07% (inactive)
same,inhibition,[11],4.16% (inactive)
CC[C@@H](C)[C@@H](C(=O)N1CCN(C(=O)OC(C)(C)C)CC1)n1cc(CCC(=O)O)nn1,normalised thallium flux (F/F0 slope),[12],0.0104 (inactive)
same,normalized thallium flux,[13],0.0349 (inactive)
same,thallium flux rate (normalised fluorescence),[14],0.00923 (active)
same,"raw Tl+ flux slope (below DMSO = inhibition, above = activation)",[15],0.0234 (inactive)
same,thallium flux slope,[16],0.0111 (inactive)
CN1c2ccccc2-c2nc3ccccc3n2C1c1ccco1 (stereo not drawn),cell count,[1],385
same,inhibition,[1],-3.7% (inactive)
same,inhibition,[3],1.9% (inactive)
same,nuclei count,[3],99.5%
same,z-score,[4]; [19],0.728
same,z-score,[4]; [20],0.674
same,z-score,[4]; [21],-0.101
same,inhibition,[5],6.04% (inactive)
same,fluorescence slope,[6],-0.315 (inactive)
same,NADPH fluorescence slope,[7],1.6e-05 (inactive)
same,fluorescence slope,[17],0.00492 (inactive)
same,outcome,[18],inactive
same,normalised thallium flux (F/F0 slope),[12],0.00855 (inactive)
same,normalized thallium flux,[13],0.0321 (inactive)
same,thallium flux rate (normalised fluorescence),[14],0.00467 (active)
same,thallium flux slope,[16],0.0097 (inactive)
same,inhibition,[9],3.48% (inactive)
CC(C(=O)O)c1ccc(-c2ccccc2)c(F)c1 (stereo not drawn),cell count,[1],557
same,inhibition,[1],-7.8% (inactive)
same,inhibition of aggregation,[2],-18.5% (inactive)
same,nuclei count,[2],101%
same,inhibition,[3],-48.5% (inactive)
same,nuclei count,[3],113%
same,z-score,[4]; [19],2.7
same,z-score,[4]; [20],-2.89
same,z-score,[4]; [21],0.18
same,inhibition,[5],23.4% (inactive)
same,fluorescence slope,[6],-0.456 (inactive)
same,NADPH fluorescence slope,[7],-6e-05 (inactive)
same,slope,[8],0.0055 (inactive)
same,inhibition,[9],42.5% (inactive)
same,inhibition,[10],18.5% (inactive)
same,inhibition,[11],42.9% (inactive)
c1ccc2[nH]c(-c3cscn3)nc2c1,cell count,[1],587
same,inhibition,[1],2.5% (inactive)
same,inhibition of aggregation,[2],-29.1% (inactive)
same,nuclei count,[2],99.7%
same,inhibition,[3],-51.2% (inactive)
same,nuclei count,[3],111%
same,z-score,[4]; [19],-1.12
same,z-score,[4]; [20],-0.0303
same,z-score,[4]; [21],-0.292
same,inhibition,[5],1.38% (inactive)
same,fluorescence slope,[6],-0.491 (inactive)
same,NADPH fluorescence slope,[7],-6.5e-05 (inactive)
same,slope,[8],0.00525 (inactive)
same,inhibition,[9],45% (inactive)
same,inhibition,[10],-40.2% (inactive)
same,inhibition,[11],-133% (inactive)
COc1ccc(N2CCN(c3nc4c(c(=O)[nH]c(=O)n4C)n3CCCc3ccccc3)CC2)cc1,cell count,[1],636
same,inhibition,[1],6.6% (inactive)
same,inhibition of aggregation,[2],2.8% (inactive)
same,nuclei count,[2],100%
same,inhibition,[3],-69.3% (inactive)
same,nuclei count,[3],112%
same,z-score,[4]; [19],0.546
same,z-score,[4]; [20],-1.43
same,z-score,[4]; [21],0.632
same,inhibition,[5],14.7% (inactive)
same,fluorescence slope,[6],-0.429 (inactive)
same,NADPH fluorescence slope,[7],-3.7e-05 (inactive)
same,slope,[8],0.0083 (inactive)
same,fluorescence slope,[17],0.0059 (inactive)
same,outcome,[18],inactive
same,inhibition,[9],1.13% (inactive)
same,inhibition,[10],12.8% (inactive)
same,inhibition,[11],18.8% (inactive)
COCCNc1oc(-c2ccc(C)cc2)nc1C#N,cell count,[1],405
same,inhibition,[1],1.6% (inactive)
same,inhibition of aggregation,[2],12.5% (inactive)
same,nuclei count,[2],88.9%
same,inhibition,[3],-23.4% (inactive)
same,nuclei count,[3],129%
same,z-score,[4]; [19],-0.898
same,z-score,[4]; [20],0.297
same,z-score,[4]; [21],1.87
same,inhibition,[5],18.2% (inactive)
same,fluorescence slope,[6],-0.461 (inactive)
same,NADPH fluorescence slope,[7],-5.9e-05 (inactive)
same,slope,[8],0.00692 (inactive)
same,fluorescence slope,[17],0.00552 (inactive)
same,outcome,[18],inactive
same,inhibition,[9],4.66% (inactive)
same,inhibition,[10],-24.8% (inactive)
same,inhibition,[11],-85.8% (inactive)
COc1ccc(C2/C(=C(/O)c3cnn(-c4ccccc4)c3C)C(=O)C(=O)N2CCN(C)C)cc1OC (stereo not drawn),cell count,[1],517
same,inhibition,[1],-9.1% (inactive)
same,inhibition of aggregation,[2],16% (inactive)
same,nuclei count,[2],72.6%
same,inhibition,[3],-17.7% (inactive)
same,nuclei count,[3],125%
same,z-score,[4]; [19],-1.21
same,z-score,[4]; [20],1.21
same,z-score,[4]; [21],1.2
same,inhibition,[5],-6.86% (inactive)
same,fluorescence slope,[6],-0.428 (inactive)
same,NADPH fluorescence slope,[7],-0.000117 (inactive)
same,slope,[8],0.00586 (inactive)
same,fluorescence slope,[17],0.00527 (inactive)
same,outcome,[18],inactive
same,inhibition,[9],-4.78% (inactive)
same,inhibition,[10],2.76% (inactive)
same,inhibition,[11],15.6% (inactive)
COc1ccc(-c2onc(C)c2-c2ccccc2)c(O)c1,cell count,[1],477
same,inhibition,[1],0.4% (inactive)
same,inhibition of aggregation,[2],-9.9% (inactive)
same,nuclei count,[2],101%
same,inhibition,[3],-110% (inactive)
same,nuclei count,[3],112%
same,z-score,[4]; [19],-0.0693
same,z-score,[4]; [20],-0.0566
same,z-score,[4]; [21],-1.27
same,inhibition,[5],1.98% (inactive)
same,fluorescence slope,[6],-0.441 (inactive)
same,NADPH fluorescence slope,[7],-4.2e-06 (inactive)
same,slope,[8],0.00908 (inactive)
same,fluorescence slope,[17],0.00531 (inactive)
same,outcome,[18],inactive
same,inhibition,[9],-11.4% (inactive)
same,inhibition,[10],8.8% (inactive)
same,inhibition,[11],32.3% (inactive)
Cc1nc(Sc2cccn2C)c(C(F)(F)F)c(=O)[nH]1,cell count,[1],556
same,inhibition,[1],-4.5% (inactive)
same,inhibition of aggregation,[2],4.3% (inactive)
same,nuclei count,[2],96.7%
same,inhibition,[3],-64.1% (inactive)
same,nuclei count,[3],108%
same,z-score,[4]; [19],-1.97
same,z-score,[4]; [20],0.557
same,z-score,[4]; [21],2.32
same,inhibition,[5],1.9e-07% (inactive)
same,fluorescence slope,[6],-0.447 (inactive)
same,NADPH fluorescence slope,[7],-2.3e-05 (inactive)
same,slope,[8],0.00534 (inactive)
same,fluorescence slope,[17],0.00695 (inactive)
same,outcome,[18],inactive
same,inhibition,[9],12.2% (inactive)
same,inhibition,[10],13.1% (inactive)
same,inhibition,[11],3.1% (inactive)
COc1ccccc1C1(CC(=O)N2CCOCC2)CCOC(C(C)C)C1 (stereo not drawn),cell count,[1],506
same,inhibition,[1],-6.5% (inactive)
same,inhibition of aggregation,[2],-10.9% (inactive)
same,nuclei count,[2],102%
same,inhibition,[3],3.2% (inactive)
same,nuclei count,[3],131%
same,z-score,[4]; [19],0.755
same,z-score,[4]; [20],0.316
same,z-score,[4]; [21],1.01
same,inhibition,[5],5.95% (inactive)
same,fluorescence slope,[6],-0.414 (inactive)
same,NADPH fluorescence slope,[7],-4.7e-05 (inactive)
same,slope,[8],0.00593 (inactive)
same,fluorescence slope,[17],0.00519 (inactive)
same,outcome,[18],inactive
same,inhibition,[9],12.8% (inactive)
same,inhibition,[10],-1.02% (inactive)
same,inhibition,[11],-0.559% (inactive)

# From PubChem BioAssay
